Assay results reported in PubChem BioAssay AID1159580 (chemical genetic matrix, 2015).
The campaign covered roughly 5,500 compounds. About 2,000 (36%) were called active. Roughly 18% stayed inconclusive and do not appear here. Cut-off read from the data, not from the text of the source: active = normalized growth mostly below about 0.91 (no sharp cut-off); inconclusive = no clear call, values can overlap the other calls; inactive = mostly above about 0.92. This is one part of the list.

Experiment: chemical genetic growth profiling, strain panel (AID 1159580);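 note: tested at 20 µM; growth read once vehicle control cultures reached saturation at 30 °C; 1 = growth at the plate median or of vehicle wells; lower values mean less growth of the strain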
Conditions: growth OD

Measured: normalized growth

N[C@@H](C(=O)O)[C@@H](O)[C@H](O)[C@H](O)CO
inactive: S. cerevisiae deletion strains, locus YJR066W, strain TOR1, active compounds read low 0.985 | S. cerevisiae deletion strains, locus YJR075W, strain HOC1, active compounds read low 1.02 | S. cerevisiae deletion strains, locus YKL009W, strain mrt4, active compounds read low 1 | S. cerevisiae deletion strains, locus YKL068W, active compounds read low 1.01 | S. cerevisiae deletion strains, locus YKL085W, strain MDH1 (second series), active compounds read low 1.02 | S. cerevisiae deletion strains, locus YKL085W, strain MDH1, active compounds read low 1.02 | S. cerevisiae deletion strains, locus YKL160W, strain elf1, active compounds read low 1.03 | S. cerevisiae deletion strains, locus YKL190W, strain CNB1, active compounds read low 1.01 | S. cerevisiae deletion strains, locus YKR001C, strain vps1, active compounds read low 1.04 | S. cerevisiae deletion strains, locus YKR026C, strain gcn3, active compounds read low 1.04 | S. cerevisiae deletion strains, locus YKR091W, strain srl3, active compounds read low 1.02 | S. cerevisiae deletion strains, locus YLL001W, strain dnm1, active compounds read low 1.03 | S. cerevisiae deletion strains, locus YLL026W, active compounds read low 1.03 | S. cerevisiae deletion strains, locus YLL041C, strain sdh2, active compounds read low 1.02 | S. cerevisiae deletion strains, locus YLR027C, strain aat2, active compounds read low 1.02 | S. cerevisiae deletion strains, locus YLR039C, strain RIC1, active compounds read low 1.1 | S. cerevisiae deletion strains, locus YLR058C, strain SHM2, active compounds read low 1.01 | S. cerevisiae deletion strains, locus YLR102C, strain apc9, active compounds read low 1.01 | S. cerevisiae deletion strains, locus YLR113W, strain HOG1, active compounds read low 1.07 | S. cerevisiae deletion strains, locus YLR221C, strain rsa3, active compounds read low 1.03 | S. cerevisiae deletion strains, locus YLR258W, strain gsy2, active compounds read low 1.01 | S. cerevisiae deletion strains, locus YLR262C, strain YPT6 (second series), active compounds read low 1.06 | S. cerevisiae deletion strains, locus YLR262C, strain YPT6, active compounds read low 1.14 | S. cerevisiae deletion strains, locus YLR268W, strain sec22, active compounds read low 1.04 | S. cerevisiae deletion strains, locus YLR320W, strain mms22, active compounds read low 1.03 | S. cerevisiae deletion strains, locus YLR330W, strain CHS5, active compounds read low 1.01 | S. cerevisiae deletion strains, locus YLR342W, strain FKS1 (second series), active compounds read low 1.01 | S. cerevisiae deletion strains, locus YLR342W, strain FKS1, active compounds read low 1.03 | S. cerevisiae deletion strains, locus YLR357W, strain rsc2, active compounds read low 1.04 | S. cerevisiae deletion strains, locus YLR370C, strain arc18, active compounds read low 1.02 | S. cerevisiae deletion strains, locus YLR371W, strain rom2, active compounds read low 1.02 | S. cerevisiae deletion strains, locus YLR384C, strain iki3, active compounds read low 1.02 | S. cerevisiae deletion strains, locus YLR418C, strain cdc73, active compounds read low 1.01 | S. cerevisiae deletion strains, locus YML016C, strain PPZ1, active compounds read low 1.01 | S. cerevisiae deletion strains, locus YML032C, strain rad52, active compounds read low 0.989 | S. cerevisiae deletion strains, locus YML120C, strain ndi1, active compounds read low 1.03 | S. cerevisiae deletion strains, locus YML124C, strain tub3, active compounds read low 1.02 | S. cerevisiae deletion strains, locus YMR058W, strain fet3, active compounds read low 1.03 | S. cerevisiae deletion strains, locus YMR078C, strain ctf18, active compounds read low 1.03 | S. cerevisiae deletion strains, locus YMR125W, strain sto1, active compounds read low 1.02 | S. cerevisiae deletion strains, locus YMR129W, active compounds read low 1.03 | S. cerevisiae deletion strains, locus YMR205C, strain PFK2, active compounds read low 1.03 | S. cerevisiae deletion strains, locus YMR223W, strain ubp8, active compounds read low 1.01 | S. cerevisiae deletion strains, locus YMR231W, strain pep5, active compounds read low 1 | S. cerevisiae deletion strains, locus YMR307W, strain GAS1, active compounds read low 0.992 | S. cerevisiae deletion strains, locus YNL067W, strain RPL9B, active compounds read low 1.01 | S. cerevisiae deletion strains, locus YNL071W, strain lat1, active compounds read low 1.03 | S. cerevisiae deletion strains, locus YNL153C, strain GIM3, active compounds read low 1.01 | S. cerevisiae deletion strains, locus YNL183C, strain NPR1, active compounds read low 0.989 | S. cerevisiae deletion strains, locus YNL209W, strain ssb2, active compounds read low 1.02 | S. cerevisiae deletion strains, locus YNL233W, strain BNI4, active compounds read low 1.02 | S. cerevisiae deletion strains, locus YNL248C, strain rpa49, active compounds read low 1.04 | S. cerevisiae deletion strains, locus YNL250W, strain rad50, active compounds read low 1.03 | S. cerevisiae deletion strains, locus YNL271C, strain bni1, active compounds read low 1.03 | S. cerevisiae deletion strains, locus YNL298W, strain CLA4, active compounds read low 1.02 | S. cerevisiae deletion strains, locus YNL307C, strain MCK1, active compounds read low 1.02 | S. cerevisiae deletion strains, locus YNL322C, strain KRE1 (second series), active compounds read low 1.03 | S. cerevisiae deletion strains, locus YNR049C, strain mso1, active compounds read low 1.04 | S. cerevisiae deletion strains, locus YNR052C, strain pop2, active compounds read low 1.01 | S. cerevisiae deletion strains, locus YOL006C, strain TOP1, active compounds read low 1.06 | S. cerevisiae deletion strains, locus YOL012C, strain htz1 0.92 | S. cerevisiae deletion strains, locus YOL147C, strain pex11, active compounds read low 1.01 | S. cerevisiae deletion strains, locus YOR001W, strain rrp6, active compounds read low 1.05 | S. cerevisiae deletion strains, locus YOR061W, strain CKA2, active compounds read low 1.02 | S. cerevisiae deletion strains, locus YOR069W, strain VPS5, active compounds read low 1.01 | S. cerevisiae deletion strains, locus YOR070C, strain gyp1, active compounds read low 1.02 | S. cerevisiae deletion strains, locus YOR080W, strain dia2, active compounds read low 1.04 | S. cerevisiae deletion strains, locus YOR083W, strain WHI5, active compounds read low 1.02 | S. cerevisiae deletion strains, locus YOR106W, strain vam3, active compounds read low 1.07 | S. cerevisiae deletion strains, locus YOR136W, strain idh2, active compounds read low 1.02 | S. cerevisiae deletion strains, locus YOR144C, strain elg1, active compounds read low 1.01 | S. cerevisiae deletion strains, locus YOR184W, strain ser1, active compounds read low 1.03 | S. cerevisiae deletion strains, locus YOR231W, strain MKK1, active compounds read low 1.08 | S. cerevisiae deletion strains, locus YOR265W, strain rbl2, active compounds read low 1.02 | S. cerevisiae deletion strains, locus YOR270C, strain vph1, active compounds read low 1.12 | S. cerevisiae deletion strains, locus YOR290C, strain snf2, active compounds read low 1.02 | S. cerevisiae deletion strains, locus YOR316C, strain cot1, active compounds read low 1.02 | S. cerevisiae deletion strains, locus YPL051W, strain arl3, active compounds read low 1.02 | S. cerevisiae deletion strains, locus YPL055C, strain LGE1, active compounds read low 1.02 | S. cerevisiae deletion strains, locus YPL078C, strain atp4, active compounds read low 1.01 | S. cerevisiae deletion strains, locus YPL106C, strain sse1, active compounds read low 1.01 | S. cerevisiae deletion strains, locus YPL240C, strain hsp82, active compounds read low 1.02 | S. cerevisiae deletion strains, locus YPL256C, strain CLN2, active compounds read low 1.03 | S. cerevisiae deletion strains, locus YPR119W, strain clb2, active compounds read low 1.02 | S. cerevisiae deletion strains, locus YPR141C, strain kar3, active compounds read low 1.02 | S. cerevisiae deletion strains, locus YPR163C, strain tif3, active compounds read low 1.03 | S. cerevisiae deletion strains, locus YPR167C, strain met16, active compounds read low 1.02 | S. cerevisiae deletion strains, strain wtn01, active compounds read low 1.05 | S. cerevisiae strains, strain wild type, active compounds read low 1.01
